Screening data (PubChem BioAssay)
This is a sample that favours compounds with a hit; in the whole collection about 11% have one here.
AMA1 RON2 block: disrupts binding of P. falciparum AMA1 to RON2 | 360,000 tested, 0.2% active | Potency, µM (top dose mostly 58.2 µM), for the others: top-dose activity change, negative = inhibition, actives largely listed as inhibitors | AID 720542 | AlphaScreen AMA1-biotinylated RON2 peptide binding;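 note: 0% = vehicle wells and -100% = peptide control; nearly all actives have a fitted effect of over 45% in size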
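AMA1 (3D7) with his tag at 25 nM final met compounds first, then biotinylated RON2 peptide at 25 nM; detection used donor plus acceptor beads, 10 µg/mL apiece, read by AlphaScreen after 30 min at room temperature.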
Pf growth 96h: inhibits malaria parasite growth, 96 h. 320,000 tested, 6.9% active. AID 504834. P. falciparum luciferase reporter growth, 96 h. Potency, µM (doses to about 28.7 µM), without a hit: top-dose activity change, negative = inhibition, hits mostly inhibitors
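Two parasite generations (96 h, 37 C, 5% CO2) of compound exposure in infected erythrocytes (0.05% parasitemia, 2% hematocrit). Luciferase-reporter P. falciparum; decreased luminescence indicates inhibited growth, aimed at apicoplast-acting delayed death.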
Pf growth 48h: P. falciparum growth inhibition at 48 hours (one generation); P. falciparum luciferase growth in erythrocytes, 48 h; Potency, µM (top dose mostly 28.7 µM), for the others: at the highest dose activity change, negative = inhibition, most hits filed as inhibitors; 310,000 tested, 5.9% active
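Read-out is firefly luciferase luminescence from an integrated reporter in P. falciparum, so falling signal marks reduced parasite growth. Infected erythrocytes were at 2% hematocrit and 0.1% parasitemia (final) in Albumax-supplemented RPMI 1640.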
HCV inh: inhibitors of hepatitis C virus infection; Huh7.5.1 HCVcc-Cre infection, luciferase reporter, 44 h; Potency, µM (titrated, usually from 41.8 µM), inactives show at the highest dose activity change, negative = inhibition, actives largely listed as inhibitors; 340,000 tested, 3.4% active
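Luciferase read-out (15 sec integration) after a 15 min room-temperature substrate step quantifies HCVcc-Cre infection. Cells, 1,000 per well, had compound added 4 h post-plating, then virus at ~0.5 moi, and were cultured 44 h.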
An asterisk follows results filed as active. Calls come from the whole dose curve; as a rule, active = well fitted curve in the direction sought with a large enough effect; inconclusive = small, poorly fitted or top-dose-only effect, or another doubt; inactive = no such curve, though single readings can be large; an effect the other way counts as inactive or inconclusive. Unless noted, % is set by controls: 0 for no effect and ±100 for the full control effect; potency is the fitted concentration of half-maximal effect.

O=C(CSc1nnnn1-c1ccc(F)cc1)Nc1ccccc1F was read as AMA1 RON2 block 1%, Pf growth 96h 8.3µM*, Pf growth 48h 24% and HCV inh -1%.
Screening O=C1C=C2C=CC3C[C@@]2(O1)C1CCCCN31 (stereo not given in full) returned Pf growth 96h 2.7µM* and Pf growth 48h 12µM*.
Screening Cc1ccc(NC2=C/C(=N/S(=O)(=O)c3cccs3)c3ccccc3C2=O)cc1C returned AMA1 RON2 block -15%, Pf growth 96h 11%, Pf growth 48h 0.66µM* and HCV inh 8%.
O=C(NCC1CCCO1)C(=O)NCC(c1ccco1)N1CCN(c2ccccc2)CC1 (stereo not given) was read as AMA1 RON2 block 6%, Pf growth 96h 4%, Pf growth 48h 4% and HCV inh -5%.
Screening COc1cc(NC(=O)CSc2nnc3n2C(C)(C)Cc2ccccc2-3)cc(OC)c1 returned AMA1 RON2 block 0%, Pf growth 96h 4.1µM*, Pf growth 48h inconclusive and HCV inh -7%.
COc1ccc([C@@H]2CC=C(C(=O)O)[C@H](c3ccc(Cl)cc3)N2S(=O)(=O)c2ccc(C)cc2)cc1OC was read as AMA1 RON2 block 2%, Pf growth 96h 13µM*, Pf growth 48h inconclusive and HCV inh 6%.
Screening Cc1ccccc1CN1CCN(S(C)(=O)=O)CC1 returned AMA1 RON2 block -23%, Pf growth 96h -1%, Pf growth 48h 1% and HCV inh 9%.
For CC(=O)Nc1ccc(Sc2ncccc2C(=O)Nc2ccc(OC(F)(F)F)cc2)cn1 the results were AMA1 RON2 block 9%, Pf growth 96h inconclusive, Pf growth 48h 13µM* and HCV inh inconclusive.
`CC(C)C(=O)N1CCN(c2ccc(NC(=O)c3cccs3)cc2Cl)CC1` gave AMA1 RON2 block -6%, Pf growth 96h -1%, Pf growth 48h inconclusive and HCV inh 10µM*.
Screening Cc1ccc(S(=O)(=O)N2CCOCC2)cc1NC(=O)COC(=O)CCC(=O)c1ccc(F)cc1 returned AMA1 RON2 block 13%, Pf growth 96h 1%, Pf growth 48h 24% and HCV inh 34%.
Screening CC(C)Oc1ccc(C(=O)Nc2ccc(S(=O)(=O)N3CCN(C)CC3)cc2)cc1 returned AMA1 RON2 block -8%, Pf growth 96h inconclusive, Pf growth 48h inconclusive and HCV inh -16%.
Screening COc1ccc(-c2ccc(NC(=O)c3ccc(Br)o3)cc2)nn1 returned AMA1 RON2 block -12%, Pf growth 96h 99%, Pf growth 48h 82% and HCV inh 6%.
Screening CCn1cc(C(=O)NNC(=O)c2ccc(Cl)cc2)c(=O)c2ccc(C)nc21 returned Pf growth 96h -5% and Pf growth 48h 62%.
For COC(=O)c1ccc(CC(=O)c2c(C)cc(O)cc2O)o1 the results were AMA1 RON2 block -24%, Pf growth 96h -11%, Pf growth 48h -1% and HCV inh 22%.
Screening CN(C)CCCN(C(=O)c1ccc(S(=O)(=O)N(C)C)cc1)c1nc2ccc(F)cc2s1 returned AMA1 RON2 block -5%, Pf growth 96h -9%, Pf growth 48h -5% and HCV inh -11%.
Screening O=C(c1ccccc1F)N(Cc1nc2ccccc2c(=O)[nH]1)C1CCCC1 returned AMA1 RON2 block 51%, Pf growth 96h -27%, Pf growth 48h -4% and HCV inh inconclusive.
Cc1ccc(N)c(C(=O)c2ccc(Br)cc2)c1 was read as AMA1 RON2 block 16µM*, Pf growth 96h -7%, Pf growth 48h 29% and HCV inh 9%.
Screening Cc1ccc(NC(=O)c2ccc([N+](=O)[O-])o2)cc1C returned AMA1 RON2 block 5%, Pf growth 96h 36%, Pf growth 48h inconclusive and HCV inh 13µM*.
`O=C(Nc1ccccc1N1CCN(C(=O)c2ccc(Cl)cc2)CC1)c1ccc2c(c1)OCO2` gave AMA1 RON2 block -8%, Pf growth 48h 3.7µM* and HCV inh inconclusive.
`COc1ccccc1N(C)S(=O)(=O)c1ccc(C(=O)N(C)Cc2cccc(F)c2)cc1` gave AMA1 RON2 block -5%.
For CN(C)CCn1c2ccccc2c2nc3ccc([N+](=O)[O-])cc3cc21 the results were AMA1 RON2 block -19%, Pf growth 96h inconclusive, Pf growth 48h 1.9µM* and HCV inh -58%.
Screening O=c1cc[nH]c2c1ccc1c(=O)cc[nH]c12 returned AMA1 RON2 block 65%, Pf growth 96h -27% and HCV inh -10%.
`O=C(Nc1cccc(S(=O)(=O)N2CCOCC2)c1)c1ccc(Cl)nc1` gave AMA1 RON2 block 10% and HCV inh inconclusive.
`COc1ccc(OC)c(CC(=O)O)c1` gave AMA1 RON2 block 3%, Pf growth 96h -20%, Pf growth 48h inconclusive and HCV inh 12%.
